BAZ2B block: qHTS Assay for Inhibitors of BAZ2B. Bromodomain adjacent to zinc finger domain protein 2B (Homo sapiens), Q9UIF8. hit rate 4.4% among 360,000. AlphaScreen BAZ2B-H3K14Ac peptide displacement. Potency, µM (titrated, usually from 114 µM), hits mostly inhibitors; also: nearly all actives have a fitted effect of over 60% in size
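BAZ2B (50 nM) with biotin-H3(5-23)K14Ac peptide (50 nM) in PBS pH 7.4, 0.01% Tween-20, preformed 30 min, then compound 30 min at room temperature; top concentration 110uM. AlphaScreen streptavidin donor/nickel chelate acceptor beads (10 ug/mL final), 20 min dark, signal read.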
G9a inh: qHTS Assay for Inhibitors of Histone Lysine Methyltransferase G9a | AID 504332, 2011 | hit rate 8.8% among 350,000 | Potency, µM (highest dose often 102 µM), usual class: inhibitors | G9a H3K9 monomethylation, AlphaScreen, 2 h; also: nearly all actives have a fitted effect of over 75% in size
Target sequence (Q96KQ7 913-1193 limits assumed): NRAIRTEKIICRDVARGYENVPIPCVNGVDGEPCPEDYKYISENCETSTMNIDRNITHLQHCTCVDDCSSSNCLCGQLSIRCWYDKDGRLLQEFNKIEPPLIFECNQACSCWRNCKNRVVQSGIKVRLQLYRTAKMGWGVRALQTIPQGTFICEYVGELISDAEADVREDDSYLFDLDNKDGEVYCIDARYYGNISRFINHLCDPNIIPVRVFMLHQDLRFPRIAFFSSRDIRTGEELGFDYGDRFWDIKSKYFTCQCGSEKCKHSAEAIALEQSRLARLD
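G9a (20 nM) was preincubated 15 min with compound, then reacted 2 h at room temperature with 500 nM biotin-H3K9 peptide and 20 µM SAM. Monomethyl-H3K9 detected by AlphaScreen using anti-H3K9me1 antibody.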
JMJD2A Tudor inh: qHTS Assay for Inhibitors of JMJD2A-Tudor Domain; Potency, µM (titrated, usually from 114 µM), hits mostly inhibitors; AlphaScreen JMJD2A-Tudor / H3K4me3 peptide binding; Lysine-specific demethylase 4A (Homo sapiens), O75164; AID 504339, 2011; hit rate 4.4% among 390,000; also: nearly all actives have a fitted effect of over 50% in size
Sfp PPTase inh: qHTS Assay for Inhibitors of Bacillus subtilis Sfp phosphopantetheinyl transferase (PPTase); Biochemical Sfp PPTase activity, qHTS; Potency, µM, most hits filed as inhibitors; hit rate 3.5% among 310,000; AID 1490, 2009;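 also: the enzyme is Sfp with the accession as filed and its product quenches rhodamine fluorescence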
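Reaction rates are the 30-min fluorescence difference (ex 525, em 598 nm) in wells containing 15 nM Sfp, 5 uM rhodamine-CoA and 12.5 uM BHQ-2-YbbR at pH 7.6 with 10 mM MgCl2.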
L3MBTL1 block: qHTS Assay for the Inhibitors of L3MBTL1 | AlphaScreen L3MBTL1–H3K9me1 peptide binding | Potency, µM (highest dose often 57.1 µM), most hits filed as inhibitors | hit rate 0.66% among 230,000 | AID 485360, 2010; also: nearly all actives have a fitted effect of over 60% in size
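Read-out is AlphaScreen signal from streptavidin donor and nickel chelate acceptor beads (10 ug/mL final each) bridging L3MBTL1 (50 nM) and biotinylated K9-monomethylated H3(1-15) peptide (75 nM), after 30 min compound exposure at room temperature.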
HP1b binding inh: HTS for Inhibitors of HP1-beta Chromodomain Interactions with Methylated Histone Tails | Chromobox protein homolog 1 (Homo sapiens), P83916 | AlphaScreen HP1-beta / biotin-H3K9me3 peptide binding | Potency, µM (doses to about 114 µM), actives largely listed as inhibitors | hit rate 0.56% among 390,000; also: nearly all actives have a fitted effect of over 70% in size
Target sequence (P83916 whole entry, looked up): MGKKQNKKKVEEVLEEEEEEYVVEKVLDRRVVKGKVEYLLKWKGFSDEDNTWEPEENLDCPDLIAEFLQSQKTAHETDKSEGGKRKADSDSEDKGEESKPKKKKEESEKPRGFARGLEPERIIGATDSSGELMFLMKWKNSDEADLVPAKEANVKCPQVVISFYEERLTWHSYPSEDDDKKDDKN
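AlphaScreen: HP1-beta (50 nM) preformed 30 min with biotin-H3(1-18)K9me3 peptide (50 nM) in PBS pH 7.4, 0.01% Tween-20. Compound added for 30 min at RT, then streptavidin donor/nickel chelate acceptor beads (10 ug/mL) for 30 min.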
Hits are given with their value; – = inactive; ? = inconclusive; · = not tested or not shown; [ ] = remark or other dose. Only some compounds are listed: those with a hit (about 12% of all), similar ones and a draw of the others. Calls follow the shape of the dose curve; as a rule, active = well fitted curve in the direction sought with a large enough effect; inconclusive = small, poorly fitted or top-dose-only effect, or another doubt; inactive = no such curve, though single readings can be large; an effect the other way counts as inactive or inconclusive.

SMILES	BAZ2B block	G9a inh	JMJD2A Tudor inh	Sfp PPTase inh	L3MBTL1 block	HP1b binding inh
Cc1nn(-c2cccc(C(F)(F)F)c2)c(Cl)c1/C=N/Nc1cccc(C(=O)O)c1	?	?	?	–	–	–
COc1ccc(-c2nn(-c3ccccc3)cc2/C=N/Nc2ccc(Cl)c(C(=O)O)c2)cc1OC	–	40µM	–	–	–	–
CCCn1c2ccc(C)cc2c2nnc(SCCN3CCCCC3)nc21	–	8.91µM	–	?	·	–
Cc1ccccc1Nc1c(-c2ccc(N3CCOCC3)cc2)nc2ccccn12	17.8µM	15.8µM	28.2µM	·	·	?
Nc1ccc(C(=O)Nc2ccc(Nc3ccncc3)cc2)cc1	–	–	–	?	–	–
Cc1onc(-c2ccccc2)c1C(=O)Nc1sc2c(c1C(N)=O)CCC2	?	11µM	–	?	?	?
S=c1[nH]nc(-c2cccnc2)n1Cc1ccccc1	–	1.3µM	8.9µM	–	–[11.4 µM]	–
C=CCOc1ccc(CNn2cn[nH]c2=S)cc1OCC	–	–[0.501 µM]	8.91µM	?	–	–
C(=N\Nc1nc(-c2ccccc2)cs1)/c1ccco1	40µM	13µM	?	?	?	?
CC(=O)c1cc(-c2ccccc2)n(CC(=O)N2CCC(C)CC2)c1C	50.1µM	–	–	–	–[11.4 µM]	–
Cc1cc(Cl)c2oc(C(=O)N(CCO)Cc3ccccc3)c(C)c2c1	–	–	–	–	–	–
Cc1ccccc1S(=O)Cc1ccc(C(=O)N2CCN(c3cccc(C)c3C)CC2)o1 (stereo not given)	?	?	–	·	·	–
CCCNC(=O)CN1C(=O)CSc2ccc(S(=O)(=O)N3CCC(C)CC3)cc21	–	–	–	·	·	–
COc1cccc(CNC(=O)c2ccc3nc(-c4ccccc4)c(-c4ccccc4)nc3c2)c1OC	–	–	–	·	·	–
Clc1ccc(Nc2nc(NCc3ccco3)nc3nccnc23)cc1	·	·	–	·	·	–
CCOC(=O)N1CCN(/[N+]([O-])=N/Oc2ccc([N+](=O)[O-])cc2[N+](=O)[O-])CC1C (stereo not given)	·	·	–	–	·	–
Oc1cc(CNC2CCCCC2)c(O)cc1CNC1CCCCC1	·	·	22µM	·	·	14µM
CCN1/C(=C\c2ccc3cc(C)ccc3[n+]2CC)Sc2cc(C)c(C)cc21	·	20µM	?	18µM	?	?
COc1ccc(N2CCOCC2)c(NC(=O)c2ccc3c(c2)OCO3)c1	–	–	–	–	·	–
COc1ccc(C(=O)c2cn(CC(=O)Nc3cc(C)ccc3C)c3nc(C)ccc3c2=O)cc1	–	–	–	·	·	–
Cc1ccc(/C=C/C(=O)N2CCN(c3ccc(F)cc3)CC2)o1	?	?	–	–	–	–
NNc1nc2sc3c(c2c(=O)n1Cc1ccccc1)CCC3	–	?	–	32µM	–	–
CC(=O)c1ccc(N(C)C)cc1	–	–	–	–	·	–
O=C(Nn1c(C2CCCCC2)nc2ccccc2c1=O)c1ccc([N+](=O)[O-])cc1	–	–	–	–	–	–
CCCCOc1cccc(C2C(C(=O)c3ccc(C)o3)=C(O)C(=O)N2c2nnc(C)s2)c1 (stereo not given)	–	·	?	50µM	·	–
Cc1occc1C(=O)N1CCCC(Nc2ccc(F)cc2)C1 (stereo not given)	–	·	–	–	·	–
O=C(c1cccc([N+](=O)[O-])c1)N1CCN(C/C=C/c2ccccc2)CC1	–	–	–	–	–	–
